TDP1 block: TDP1 (human) enzyme inhibition; AID 485290; recombinant TDP1, AlphaScreen DNA substrate cleavage; Q9NUW8; 350,000 compounds, 0.28% hits; Potency, µM (titrated, usually from 130 µM), actives largely listed as inhibitors; also: nearly all actives have a fitted effect of over 40% in size
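Tdp1 1 nM final; 15 min RT w/ cpd; substrate 15 nM, 5 min; beads 10 ug/ml, 10 min; AlphaScreen read. Neg ctrl: no enzyme.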
TDP1 cell CPT: DT40-hTDP1 cell growth loss with CPT | chicken DT40 Tdp1-/-;hTDP1 cells + 20 nM CPT, ATP luminescence, 48 h | AID 686979 | Potency, µM (titrated, usually from 46.2 µM), actives largely listed as inhibitors | 420,000 compounds, 12% hits; also: nearly all actives have a fitted effect of over 55% in size
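Chicken DT40 Tdp1-/- cells stably complemented with human TDP1 were seeded at 400 cells/well in medium containing 20 nM camptothecin, exposed to pin-transferred compounds, and grown at 37 °C for at least 48 hr. Viability was read as ATP luminescence.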
Six1-Eya2 blk: inhibitors of human Six1/Eya2 interaction. AlphaScreen GST-Six1/His-Eya2 binding, biochemical; stronger effect = lower value. Q15475+O00167. activity change, % (no concentration beside the values). 360,000 compounds, 0.56% hits; in the data active = activity change below about -65%; inconclusive = mostly about -30% to -63%
Target sequence (O00167 whole entry, looked up): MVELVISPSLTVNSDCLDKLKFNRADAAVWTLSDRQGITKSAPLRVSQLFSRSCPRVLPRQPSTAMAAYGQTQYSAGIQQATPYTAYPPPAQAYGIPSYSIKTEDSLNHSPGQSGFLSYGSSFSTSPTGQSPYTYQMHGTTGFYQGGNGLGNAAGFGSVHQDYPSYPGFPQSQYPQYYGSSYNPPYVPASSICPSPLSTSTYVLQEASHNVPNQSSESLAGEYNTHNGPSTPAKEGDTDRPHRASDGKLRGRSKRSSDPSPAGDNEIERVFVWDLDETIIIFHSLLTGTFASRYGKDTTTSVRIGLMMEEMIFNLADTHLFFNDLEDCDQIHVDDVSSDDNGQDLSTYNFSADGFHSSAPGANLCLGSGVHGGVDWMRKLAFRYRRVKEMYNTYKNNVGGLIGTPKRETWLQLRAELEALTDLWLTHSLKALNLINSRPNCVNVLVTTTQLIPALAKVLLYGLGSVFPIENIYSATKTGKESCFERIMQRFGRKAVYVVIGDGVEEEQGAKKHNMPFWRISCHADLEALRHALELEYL
Target sequence (Q15475 whole entry, looked up): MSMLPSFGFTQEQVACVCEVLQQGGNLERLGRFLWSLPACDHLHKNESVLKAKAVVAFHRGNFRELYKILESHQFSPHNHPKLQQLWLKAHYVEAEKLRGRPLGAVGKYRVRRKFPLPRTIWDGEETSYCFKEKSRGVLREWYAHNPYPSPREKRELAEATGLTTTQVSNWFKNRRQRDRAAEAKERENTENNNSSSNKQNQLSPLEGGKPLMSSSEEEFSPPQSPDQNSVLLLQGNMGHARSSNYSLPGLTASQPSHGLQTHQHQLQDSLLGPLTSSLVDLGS
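Homogeneous AlphaScreen proximity assay pairing GST-Six1 with His-tagged Eya2 (added as 5X mix: 250 nM and 500 nM) in 50 mM Tris pH 8.0, 300 mM NaCl, 1 mM TCEP. Glutathione donor and nickel acceptor beads; 1 h, 37 °C, dark.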
CtBP-E1A inh: blocks the CtBP interaction with E1A. AlphaScreen GST-E1A/His-CtBP binding, 1536-well; stronger effect = lower value. activity change, % (test concentration not listed). 340,000 compounds, 0.49% hits; in the data active = activity change below about -65%; inconclusive = mostly about -30% to -63%
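GST-E1A and His-tagged CtBP (125 nM each as 5X stock) were preincubated with pin-transferred compound for 2 h at 37 °C in the dark, then glutathione donor and nickel acceptor beads were added for 1 h before AlphaScreen reading.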
DT40 TDP1 no CPT: qHTS for Inhibitors of human tyrosyl-DNA phosphodiesterase 1 (TDP1): qHTS in cells in absence of CPT; DT40 Tdp1-/- hTDP1 cells, no CPT, ATP luminescence, 48 h; Potency, µM (highest dose often 46.2 µM), usual class: inhibitors; 420,000 compounds, 15% hits; AID 686978, 2013; also: nearly all actives have a fitted effect of over 55% in size
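Cells were dispensed at 400 per well, compounds added by pin tool, plates incubated ≥48 hr at 37 °C, then CellTiter-Glo added for 30 min at room temperature before luminescence reading. Line: DT40 Tdp1-/- complemented with hTDP1; camptothecin omitted.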
IL1B secr inh: inhibitors of inflammasome signaling (IL-1 beta secretion); 360,000 compounds, 4.7% hits; AID 743279; activity change, % at 57.5 µM; THP-1 LPS/ATP IL-1B secretion, AlphaLISA, 16 h; stronger effect = lower value; in the data active = activity change below about -50%; inconclusive = mostly about -30% to -49%
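Secreted IL-1B measured by AlphaLISA bead assay after 16 h compound exposure of THP-1 cells; compounds (final up to 57.5 uM) added 1 h before LPS (250 ng/mL) and ATP (1.25 mM) stimulation; lower signal means less secretion.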
Numbers stand for hits; – = inactive; ? = inconclusive; · = not tested or not shown; [ ] = dose if it differs, or a comment. Only some compounds are listed: those with a hit (about 18% of all), similar ones and a draw of the others. Unless noted, calls follow the shape of the dose curve; as a rule, active = well fitted curve in the direction sought with a large enough effect; inconclusive = small, poorly fitted or top-dose-only effect, or another doubt; inactive = no such curve, though single readings can be large; an effect the other way counts as inactive or inconclusive.

SMILES	TDP1 block	TDP1 cell CPT	Six1-Eya2 blk	CtBP-E1A inh	DT40 TDP1 no CPT	IL1B secr inh
CC(C)OC(=O)CCC(=O)Nc1ccc(F)cc1	–	–	–	–	–	–
C=CCOc1c(Br)cc(CNc2ccc(NC(=O)CCC)cc2)cc1OCC	–	?	?	–	16µM	–
COC(=O)c1ccc2c(=O)n(CCCCCC(=O)O)c(=S)[nH]c2c1	·	–	–	–	?	–
Cc1ccc2cc(CN(C(=O)c3ccco3)c3ccccc3)c(=O)[nH]c2c1	–	?	–	–	–	–
C[C@@H]1COc2c(N3CCN(C)CC3)c(F)cc3c(=O)c(C(=O)O)cn1c23	–	·	·	·	·	·
O=C(CN1CCSCC1)N1CCc2[nH]c3ccc(Br)cc3c2C1	–	·	·	·	·	·
N#Cc1ccccc1OCC(=O)OCC(=O)c1ccc[nH]1	–	–	–	·	–	–
Cc1ccc(/C=C/c2onc(C)c2S(=O)(=O)N2CCC(C(=O)N3CC(C)Oc4ccccc43)CC2)cc1 (stereo not given)	–	18µM	·	·	12µM	·
CSC1=NC2(CC(c3ccccc3)Oc3cc(O)ccc32)CC(C)(C)N1 (stereo not given)	–	23.1µM	–	–	20.6µM	–
CCCC(=O)NC(=S)Nc1ccccc1C(F)(F)F	–	–	–	–	–	–
COc1ccc(OC)c(Nc2nc(NCCC(C)C)nc(N)c2[N+](=O)[O-])c1	–	?	–	–	?	–
Cc1ccc(OCc2nc(-c3ccc(C(=O)N4CCN(c5ccc(Cl)cc5)CC4)cc3)oc2C)cc1	–	?	·	·	?	·
Cc1ccccc1OCC(O)Cn1c(=N)n(CCN2CCCCC2)c2ccccc21 (stereo not given)	–	5.8µM	·	·	4.61µM	·
O=C(NCc1ccco1)c1c2c(nc3ccccc13)CCC2	·	14.6µM	?	–	20.6µM	–
Cc1nc2sc(C(c3ccc(Cl)cc3)N3CCN(CCO)CC3)c(O)n2n1 (stereo not given)	·	?	–	–	–	–
CC(=O)Nc1ccc(C(=O)CSc2nnc(-c3ccccc3F)n2CCc2ccccc2)cc1	·	?	–	·	13µM	–
Cc1ccc(C)c(Cn2c3ccccc3c3cnn(CC(=O)NC4CCC(C)CC4)c(=O)c32)c1 (stereo not given)	–	10.3µM	·	·	13µM	·
Cc1ccc(NC(=O)CCS(=O)(=O)c2ccc3c(c2)NC(=O)C(C)S3)cc1Cl (stereo not given)	–	–	–	–	–	–
CC(C)Cc1ccc(C(C)C(=O)Nc2cccnc2)cc1 (stereo not given)	·	2.31µM	–	–	3.66µM	–
O=C(NC(=S)Nc1nc(-c2ccc(Br)cc2)cs1)c1ccco1	–	–	–	–	?	–
O=C1N[C@@H](c2ccccc2)COC(=O)[C@@H](Cc2ccc(F)cc2)C/C=C\C[C@@H]1CC(=O)N(CCO)Cc1ccccc1	–	15µM	–	–	13µM	–
Cc1csc(CN(C)C(=O)C2CCC(=O)N(Cc3ccc(Cl)cc3)C2)n1 (stereo not given)	–	–	–	–	–	–
COc1ccc(C)c2sc(N(CCN(C)C)C(=O)/C=C/c3cccs3)nc12	–	?	–	–	?	-71
COc1ccc(CNC(=O)CN(C(=O)c2cc3sccc3n2C)C2CCCC2)cc1	–	?	–	–	13µM	?
COc1ccc(CCn2c(=N)c(C(=O)NCC3CCCO3)cc3c(=O)n4ccccc4nc32)cc1OC (stereo not given)	–	7.3µM	?	?	2.9µM	?
SMILES	TDP1 block	TDP1 cell CPT	Six1-Eya2 blk	CtBP-E1A inh	DT40 TDP1 no CPT	IL1B secr inh
CCC(C)c1ccccc1N1CC(C(=O)Nc2ccc(S(=O)(=O)N3CCOCC3)cc2)CC1=O (stereo not given)	–[0.505 µM]	23µM	–	–	23µM	–
COc1ccccc1CCNC(=O)CCn1c(=O)c2cccn2c2ccc(F)cc21	–	23.1µM	–	–	11.6µM	–
Cc1ccc(NC(=O)C(NC2CCCc3ccccc32)c2ccccc2)c([N+](=O)[O-])c1 (stereo not given)	–	?	–	–	23µM	–
Cc1cc(=O)[nH]c(NN=Cc2c(Cl)cccc2Cl)n1	·	–	–	–	–	–
COc1ccc(C2C(C(=O)Nc3ccccc3)=C(C)Nc3nc(-c4ccccc4)nn32)c(OC)c1 (stereo not given)	·	16.4µM	·	·	?	·
COCCNC(=O)c1ccc2c(c1)ncn2-c1cccc(C)c1	·	16.4µM	–	–	?	–
CCOCCN1CCN(c2c3c(nc4cc(-c5ccc(F)cc5)nn24)CCC3)CC1	–	?	–	–	16µM	–
CCOC(=O)/C(=C\c1cccc(O)c1)c1nc2sc(C)c(C)c2c(=O)[nH]1	–	9.2µM	–	–	23µM	-102
O=C(CCNC(=O)c1ccc([N+](=O)[O-])cc1)N/N=C/c1ccc(F)cc1	–	–	–	·	?	–
Cc1cc(C)nc(SCc2ccc(C(=O)N/N=C/c3ccncc3)cc2)n1	–	–	–	–	–	–
Cc1[nH]c2ccccc2c1C(=O)CN1CCC2(CC1)OCCO2	–	–	–	–	–	–
COc1cc(OC)c(C2Nc3c(C)cccc3-c3cc(C)nn32)cc1OC (stereo not given)	–	?	·	·	?	·
COc1ccc(CCN(C)C(=O)CN2C(=O)NC3(CCCCCC3)C2=O)cc1OC	–	–	–	–	–	–
COCCNC(=O)C(c1ccco1)N(C(=O)Cn1nnc2ccccc21)c1ccccc1C (stereo not given)	–	–	–	–	–	–
O=C(NCCc1ccc(Cl)cc1)C1CCC(=O)N1Cc1ccc(F)cc1 (stereo not given)	–	–	–	–	–	–
CCN(CC)c1ccc(Nc2cc3n(c(=O)n2)CCc2cc(OC)c(OC)cc2-3)cc1	·	–	?	-84	?	-95
CCOC(=O)c1ccc(N(CC2CO2)S(=O)(=O)c2ccc(C)cc2)cc1 (stereo not given)	·	13µM	–	–	16µM	?
COc1cc(OC)cc(C(=O)N/N=C/c2ccc(OC)c(COc3ccc4ccccc4c3)c2)c1	–	4.1µM	–	–	6.5µM	–
COc1ccc(CCNC(=O)Cn2c(=O)c3cccn3c3ccc(F)cc32)cc1OC	–	–	·	·	?	·
O=C(CC(=O)N/N=C\c1ccc([N+](=O)[O-])cc1)NCCc1ccccc1	–	–	–	–	–	–
COC(=O)[C@H](CCSC)NC(=O)c1ccc(NC[C@@H](N)CS)cc1-c1ccccc1	–	·	·	·	·	·
COc1cc(NC(=O)CCN2C(=O)NC3(CCCC3)C2=O)c(OC)cc1Cl	–	–	–	·	–	–
O=C(Nc1ccc(NC(=O)C2CC2)cn1)c1ccccc1Cl	–	?	–	–	?	–
Cn1cccc1C1C(C#N)=C(N)OC2=C1C(=O)CCC2 (stereo not given)	–	–	–	–	–	–

Source: PubChem BioAssay
